# Sampled rows, rich in hits. Any-hit rate of the full collection: about 21%.
# CYP2C9 activ: human CYP2C9 activators, primary screen, biochemical, luminescence | 96,000 tested, 1.4% active | activation factor at 5 µM | Cytochrome P450 2C9 (Homo sapiens), P11712 | recombinant CYP2C9, luciferin-H conversion; hits give high values; factor 1 = untreated enzyme, 0 = blocked;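 active means activation factor of 2 or more for CYP2C9 at a 5 µM dose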
# CYP2C19 activ: human CYP2C19 activators, primary screen, biochemical, luminescence; Cytochrome P450 2C19 (Homo sapiens), P33261; recombinant CYP2C19, luciferin-H EGE luminescence; hits give high values; 0 = fully inhibited enzyme, 1 = untreated enzyme; activation factor at 5 µM; 96,000 tested, under 10 active; AID 1025, 2008;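 active means activation factor of at least 2 at 5 µM in the primary screen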
# Target sequence (P33261 whole entry, looked up): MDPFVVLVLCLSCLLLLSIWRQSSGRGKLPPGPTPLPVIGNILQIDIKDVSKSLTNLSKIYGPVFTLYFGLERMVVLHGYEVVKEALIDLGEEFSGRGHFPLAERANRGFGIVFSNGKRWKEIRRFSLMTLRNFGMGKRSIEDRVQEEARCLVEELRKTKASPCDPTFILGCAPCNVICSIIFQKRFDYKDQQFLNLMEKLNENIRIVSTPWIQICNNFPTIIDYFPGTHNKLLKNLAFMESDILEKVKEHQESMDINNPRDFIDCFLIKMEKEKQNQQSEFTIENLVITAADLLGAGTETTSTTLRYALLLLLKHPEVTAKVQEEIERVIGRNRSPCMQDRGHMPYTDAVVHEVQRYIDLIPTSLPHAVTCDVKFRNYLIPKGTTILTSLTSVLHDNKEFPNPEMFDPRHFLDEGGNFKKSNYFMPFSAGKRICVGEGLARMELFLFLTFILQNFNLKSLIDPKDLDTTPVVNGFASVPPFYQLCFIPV
# MRP resist rev: reversal of MRP1-mediated doxorubicin resistance, primary screen, H69AR cells, doxorubicin co-treatment; H69AR cells + 2 uM doxorubicin, CellTiter-Glo, 72 h; differential viability (reversal), % at 10 µM; 85,000 tested, 0.04% active;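 active means viability drop by adding the cancer drug above about 55%, with treated viability meeting a 40% cutoff, limit read from the data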;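 further: larger differential means the compound sensitizes cells more to doxorubicin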
# CYP2C19 inhib: blockers of cytochrome P450 2C19 activity – biochemical, luminescence, ADME assay, primary screen; inhibition, % at 5 µM; CYP2C19 Supersomes, luciferin-H EGE luminescence, 30 min; AID 778, 2007; 96,000 tested, 21% active;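 active means CYP2C19 inhibition above a set limit at 5 µM in the primary screen, cut at about 50% in these data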
# CYP2C9 inhib: blockers of cytochrome P450 2C9 activity – biochemical, luminescence, ADME assay, primary screen; P11712; CYP2C9 Supersomes, luciferin-H conversion; inhibition, % at 5 µM; 96,000 tested, 20% active;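 active means blocking of liver enzyme CYP2C9 beyond about 50% at 5 µM, limit read from the data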
# MRP-1 activ: H69AR viability gain despite doxorubicin, primary screen, MRP-1 activator project, H69AR cells, CellTiter-Glo. viability rescue. viability increase, % at 10 µM. 140,000 tested, 0.61% active. AID 799, 2007;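 active means viability gain under doxorubicin at or above a set limit, the compound median plus 3 SD, cut at about 4.7% in these data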;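 further: MRP-1 overexpressing cells given doxorubicin 25 µM after compound pretreatment; 18-22 h compound pretreatment then 72 h with doxorubicin before readout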
# Numbers stand for hits; . = inactive; / = no result given.
SMILES,CYP2C9 activ,CYP2C19 activ,MRP resist rev,CYP2C19 inhib,CYP2C9 inhib,MRP-1 activ
CN1/C(=N\O)c2cccc3cccc1c23,.,.,.,70,.,.
COC(=O)Cn1c(SCc2ccccc2)nc2ccccc21,.,.,.,58,.,.
Cc1cc(Nc2ccc3c(c2)OCCO3)c2cc(Cl)ccc2n1,/,/,/,/,/,.
Cc1cccc(N(CC(=O)N/N=C/c2cc([N+](=O)[O-])ccc2Cl)S(C)(=O)=O)c1C,.,.,/,53,.,.
O=C(CSc1n[nH]c(-c2ccccc2)n1)Nc1ccc(Br)cn1,/,/,.,/,/,.
O=C1c2ccccc2C(O)(Cc2ccccc2)N1Cc1ccco1 (stereo unspecified),/,/,.,/,/,.
C/C(=N\NC(=O)c1c(Cl)c(C)nn1C)c1ccc(NC(=O)COc2ccc(Cl)cc2C)cc1,.,.,/,.,66,.
CCOC(=O)c1cc(-c2ccc(C)cc2)n(CCC(=O)N2CCN(c3ccccn3)CC2)c1C,/,/,/,/,/,.
CC(=O)N1CCN(C(=S)c2ccc([N+](=O)[O-])cc2)CC1,.,.,/,51,.,.
Cc1cccc(/C=N\NC(=O)c2sccc2-n2cccc2)c1,.,.,/,.,.,.
C=CCN(C1CCCCC1)S(=O)(=O)c1ccc2c(c1)oc(=O)n2C,.,.,.,.,.,.
Cc1ccc(S(=O)(=O)N(c2ccccc2)C2CCS(=O)(=O)C2)cc1 (stereo unspecified),.,.,.,.,.,.
Cc1ccc2c(c1)[C@@H](O)C[C@@H](C)N2N=O,/,/,/,/,/,.
CCn1c(Cc2ccccc2)nnc1SCc1ccc([N+](=O)[O-])cc1,/,/,/,/,/,.
CN(Cc1ccccc1)C(=O)COC(=O)c1cc(-c2ccc(Cl)s2)nc2ccccc12,.,.,/,56,88,.
CCCn1nc(C(=O)OCC(=O)Nc2ncc(Cl)c(C)c2Cl)c2ccccc2c1=O,/,/,/,/,/,.
Cc1ccc(-c2nnc(Nc3ccccc3)c3ccccc23)cc1S(=O)(=O)NCC1CCCO1 (stereo unspecified),.,.,/,56,64,.
CCCc1cc(=O)[nH]c(SCC(=O)NC(=O)c2ccccc2)n1,.,.,.,.,.,.
Cn1ccnc1SCc1ccc([N+](=O)[O-])cc1,.,.,/,55.4,.,.
COc1ccc(C(=O)Nc2cc(C(F)(F)F)ccc2-n2cncn2)cc1,.,.,.,.,.,.
Cc1ccc(Cl)cc1N1CCN(S(=O)(=O)c2ccc3c(c2)oc(=O)n3C)CC1,.,.,.,.,97,.
O=C(NO)c1cc(OCC(F)(F)F)ccc1OCC(F)(F)F,.,.,/,.,.,.
Cc1nc(SCC(=O)Nc2ccc3c(c2)OCCO3)c2oc3ccccc3c2n1,.,.,.,96.4,73.0,.
CN(C)S(=O)(=O)N1CCN(c2cccc(Cl)c2)CC1,.,.,.,.,.,.
CCOC(=O)Cn1nnc(-c2ccc(SC)cc2)n1,.,.,.,.,.,.
SMILES,CYP2C9 activ,CYP2C19 activ,MRP resist rev,CYP2C19 inhib,CYP2C9 inhib,MRP-1 activ
COC(=O)C1=C(SC)N(c2ccccc2)C(c2ccccc2)CC1=O (stereo unspecified),/,/,/,/,/,.
CSc1nc(Oc2ccc(=O)n(C)n2)nc(N(C)C)n1,.,.,.,.,.,.
CN(C)c1nc(-c2ccccc2)c2cnn(Cc3ccccc3)c2n1,.,.,.,66.8,.,.
CSc1nc(N(C)C)nc(N2CC(=O)N(CCNS(=O)(=O)c3ccc(C)cc3)C2=N)n1,/,/,/,/,/,.
CC1(C)CC(=O)C(C=Nc2ccc3[nH]ncc3c2)=C(O)C1,.,.,.,100,.,.
CN1CCN(NC(=O)c2cc([N+](=O)[O-])cc([N+](=O)[O-])c2)CC1,.,.,/,.,.,.
COC(=O)COc1ccc(=O)n(-c2ccccc2)n1,.,.,.,63,.,.
O=C(O)CCCNC(=O)c1ccccn1,/,/,/,/,/,.
O=C(c1cccc([N+](=O)[O-])c1)N1CCN(c2ccc(Cl)cc2)CC1,/,/,/,/,/,.
c1ccc(OCc2nc(-c3cccs3)no2)cc1,.,.,.,74,62,.
CSCCC(NC(=O)c1ccccc1)C(=O)N/N=C(\C)c1ccccc1 (stereo unspecified),/,/,/,/,/,.
CCOC(=O)c1cccc(NC(=O)CSc2nnc(C3CCCCC3)n2CC)c1,.,.,.,.,.,.
COc1ccc(S(=O)(=O)n2cnc3cc(C)c(C)cc32)cc1C,.,.,.,.,.,.
CCC1SC2=NC(C)=C(C(=O)OCC(C)C)C(/C=C/c3ccccc3OC)N2C1=O (stereo unspecified),.,.,.,.,78.0,.
O=C(CSc1nc2c(c(=O)n1-c1ccc(F)cc1)SCC2)Nc1ccc2c(c1)OCO2,/,/,.,/,/,/
CCn1c(-c2cc3c(C(F)(F)F)nn(C)c3s2)n[nH]c1=S,.,.,/,.,.,.
Cn1c(C(=O)OC(C(=O)NC2CCCC2)c2ccncc2)cc2sccc21 (stereo unspecified),.,.,.,94.8,71.7,.
O=C(COc1ccc2ccccc2c1)NC1=NCCS1,.,.,/,65,.,.
Cn1cnnc1Sc1cc(N2CCN(S(=O)(=O)c3ccc4ccccc4c3)CC2)ccc1[N+](=O)[O-],/,/,/,/,/,.
COc1ccc(C(=O)Nc2cccc(N(C)S(C)(=O)=O)c2)cc1OC,.,.,.,.,.,.
O=C(CSc1nnc(Cc2cccs2)n1-c1ccccc1)NCc1ccc2c(c1)OCO2,.,.,.,.,59,.
CCOc1cc(NS(=O)(=O)c2ccc(NC(C)=O)cc2)c(OCC)cc1NC(=O)c1cccs1,/,/,/,/,/,.
COC(=O)C(NC(C)=O)(Nc1ccccc1)C(=O)OC,.,.,.,.,.,.
c1nc(NCCN2CCOCC2)c2c3c(sc2n1)CCCCC3,.,.,.,.,.,.
N#CC(C(=O)NCc1ccco1)c1nc2ccccc2nc1N1CCOCC1 (stereo unspecified),.,.,.,79,88,.
O=C(NCCNS(=O)(=O)c1ccccc1)c1cc(OCC(F)(F)F)ccc1OCC(F)(F)F,.,.,/,.,.,.
O=C(CCCC(=O)N(CC(=O)NC1CCCC1)Cc1ccc2c(c1)OCO2)Nc1ccccn1,.,.,.,60,60,.
CCN(C(=O)COC(=O)c1cc(-c2cccc3ccccc23)nc2ccccc12)C1CCS(=O)(=O)C1 (stereo unspecified),/,/,/,/,/,.

# High-throughput results: PubChem BioAssay, several laboratories
